Among the data in PubChem BioAssay AID1745849 (National Center for Advancing Translational Sciences (NCATS), 2022) are Potency values, retold here.

Structures are written as SMILES. About 320 (15%) of roughly 2,100 compounds were called active. Roughly 52% stayed inconclusive and do not appear here. Calls follow the shape of the dose curve; as a rule, active = well fitted cell-killing curve with a large enough effect; inconclusive = small, poorly fitted or top-dose-only effect, or effect the other way; inactive = flat fitted curve, though single readings scatter. The list shows a part of the results. Entries that show only a call come without a potency.
Potency is read from the fitted curve at half-maximal effect.

The nature of the assay: Viability Counterscreen for CMV-Luciferase Assay of Inhibitors of ATXN expression. Also: nearly all actives have a fitted effect of over 55% in size. The note with it: HEK-293 CMV-luciferase cells viability, protease fluorescence, 24 h. An outline of the steps:
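HEK-293 cells stably expressing a CMV-luciferase reporter were exposed to compounds at several concentrations for 24 hr at 37 degree C. Viability was read as Gly-Phe-AFC fluorescence (25 uM final, 30 min). SteadyGlo luminescence was then measured after 5 min.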
For orientation: The purpose of a counterscreen is to sort out artefacts and off-target activity.
As to `O=C(Nc1ccc(Cl)cc1)Nc1ccc(N2CCCC2)c(S(=O)(=O)Nc2ccccc2Cl)c1`, the Potency is 7.94 µM (active).

`O=C(Nc1nc(-c2ccccn2)cs1)c1ccc(F)c(S(=O)(=O)N2CCOCC2)c1`: the Potency was 5.01 µM (active).

Take `Cc1nc2ccccc2c(=O)n1/N=C/c1c(O)ccc2oc3c(c12)CCCC3`: the Potency entry was “inactive”.

Take `CCC1=C(CC2NCCc3ccccc32)CC2c3cc(OC)c(OC)cc3CCN2C1` (configuration not stated): the Potency was 10 µM (active).

As to `Cc1ccc(S(=O)(=O)c2nc(S(C)(=O)=O)sc2N2CCCCC2C)cc1` (configuration not stated), the Potency entry is “inactive”.

`Cc1ccc(C)c(/C=C/C(=O)c2ccccc(=O)c2O)c1`: the Potency is 20 µM (active).

With `COc1ccccc1C(=O)Nc1nc(-c2ccc(S(=O)(=O)N3CCOCC3)cc2)cs1`, the Potency entry is “inactive”.

Take `Cc1ccc(Nc2c(-c3ccccn3)nc3cc(C)ccn23)cc1`: the Potency is 3.55 µM (active).

Turning to `CCOC(=O)c1c(NC(=O)COC(=O)CNC(=O)c2ccco2)sc(C)c1C`, the Potency entry is “inactive”.

Consider `CCCC1CCC(c2ccc(C(=O)NN)cc2)CC1` (configuration not stated), for which the Potency result was “inactive”.

For `Cc1[nH]n2c(=O)cc(C(C)(C)C)nc2c1-c1ccccc1`, the Potency is 11.2 µM (active).

`Cn1c(N)c(C(=O)Nc2ccc(-c3ccccc3)cc2)sc1=S`: the Potency result was “inactive”.

`CC[C@]12c3[nH]c4ccc(Cl)cc4c3CCN1C(=O)[C@@H](CC(=O)NCC13CC4CC(CC(C4)C1)C3)C[C@@H]2C(=O)N1CCN(C(=O)c2ccco2)CC1`: the Potency was 3.16 µM (active).

Regarding `COc1cc(/C=N/Nc2ccc(Cl)c(C(=O)O)c2)ccc1OC(=O)c1ccco1`, the Potency entry is “inactive”.

As for `COc1c(C)cccc1C(=O)Nc1ccc(N2CCN(C(=O)c3ccccc3C)CC2)cc1`, the Potency was 31.6 µM (active).

Consider `Cc1ccc(-c2ccc(/C=N/c3ncn[nH]3)o2)cc1Cl`, for which the Potency entry is “inactive”.

Turning to `O=c1c(Cc2ccccc2)c(O)nc2n1CCS2`, the Potency result was “inactive”.

`Cc1nnc(SC(C)C(=O)Nc2ccc(Cl)cn2)n1Cc1ccccc1` (configuration not stated): the Potency result is “inactive”.

`Cc1cc(C2=NNC(=NC3CC3)SC2)c(C)n1-c1ccccc1F`: the Potency result was “inactive”.

Regarding `COc1ccc(O)c(/C=N/NC(=O)c2ccc(OCc3cccc(Br)c3)cc2)c1`, the Potency result is “inactive”.

For `CN(c1ccccc1)c1ccc(/C=N/NC(=O)CC#N)cc1`, the Potency entry is “inactive”.

In the case of `CCOC(=O)C1CCN(c2cc3c(cc2NC(=O)c2ccccc2OCC)n(C)c(=O)n3C)CC1`, the Potency result is “inactive”.

For `CCN(CC)CCCNc1nc2ccccc2c2nc(-c3ccncc3)nn12`, the Potency was 15.8 µM (active).

Regarding `COc1ccc2nc(C)cc(NCc3ccc(F)cc3)c2c1`, the Potency result is “inactive”.

With `NNc1ncnc2sc3c(c12)CCC3`, the Potency entry is “inactive”.

For `CCC(=O)NC(c1ccco1)c1cc(Cl)c2cccnc2c1O` (configuration not stated), the Potency result is “inactive”.

As to `CSc1sc(C(=O)NN)c2c1C1(CCC2)SCCS1`, the Potency result is “inactive”.

Take `NC(=O)C1CCN(C2=C(Cl)C(=O)c3ccccc3C2=O)CC1`: the Potency entry was “inactive”.

As for `O=C(NC(=S)NCc1nc2ccccc2[nH]1)c1ccc(F)cc1`, the Potency entry was “inactive”.

For the compound `C/C(=N\NC(=O)c1ccc(CN2CCc3ccccc3C2)cc1)c1ccccc1O`, the Potency result was “inactive”.

For `Cc1cc(C)c2nc(NNC(=O)c3cc(-c4cccs4)nc4ccccc34)sc2c1`, the Potency entry was “inactive”.

As to `Cc1cccc(OCCSc2nc3ncnc(N)c3[nH]2)c1`, the Potency result is “inactive”.

In the case of `CC(C)CC(NC(=O)c1ccc(Cl)cc1)C(=O)OCC(=O)c1ccc2c(c1)NC(=O)CO2` (configuration not stated), the Potency was 14.1 µM (active).

For the compound `O=C1C=CCC(/C=C/c2ccccc2)O1` (configuration not stated), the Potency is 31.6 µM (active).

On to `NC(N)=N/N=C/c1ccc2cccc(OCc3ccccc3)c2n1`, for which the Potency is 14.1 µM (active).

Take `CCOC(=O)C(CC)(CC)C(=O)/C=C/c1ccc(OC)cc1`: the Potency result is “inactive”.

On to `Cc1cc(Nc2cccc([N+](=O)[O-])c2)n2c(nc3ccccc32)c1C#N`, for which the Potency was 3.55 µM (active).

For the compound `COc1ccc(C(=O)/C=C/c2ccc(OC3CSC3)cc2)cc1OC`, the Potency entry was “inactive”.

In the case of `CCC(=O)OC1(C(C)=O)CCC2C3CCC4=CC(=O)CCC4(C)C3CCC21C` (configuration not stated), the Potency result is “inactive”.

For `Cc1c(CC(=O)NCCCC(=O)O)c(=O)oc2cc3c(cc12)CCC(C)(C)O3`, the Potency result was “inactive”.

Regarding `O=C(/C=C/NNC(=O)c1ccccc1)c1ccc([N+](=O)[O-])cc1`, the Potency is 12.6 µM (active).

Consider `S=C(NCc1ccc(Cl)cc1Cl)NC1CCCCC1`, for which the Potency entry was “inactive”.

Turning to `CC(C)(C)OC(=O)N1CCC(c2c(C(=O)NCC3CCN(C4CCCC4)C3)cnn2-c2cccc(Cl)c2)CC1` (configuration not stated), the Potency result is “inactive”.

As to `NNc1nc(N)c2c(n1)-c1ccccc1CC21CCCC1`, the Potency entry is “inactive”.

As to `Cc1cc(OCc2nc(N)nc(N)c2-c2ccc(Cl)c(Cl)c2)ccc1[N+](=O)[O-]`, the Potency entry is “inactive”.

As to `CC1CCN(Cc2c(C(=O)N/N=C/c3cc(Br)ccc3O)nnn2-c2nonc2N)CC1`, the Potency result was “inactive”.

As to `CC(C)(C)c1ccc(Oc2ccc(N)cn2)cc1`, the Potency result was “inactive”.

For the compound `c1ccc(-c2sc3ccccc3c2-c2ccc(OCCN3CCCC3)cc2)cc1`, the Potency is 35.5 µM (active).

With `COC(=O)C1=C(C)N(Cc2ccccc2)C(=NCCc2cccnc2)N[C@H]1c1ccc(Br)cc1`, the Potency was 20 µM (active).

For the compound `Oc1ccc2ccccc2c1/C=C/c1ccc2c(Br)cc(Br)c(O)c2n1`, the Potency entry is “inactive”.

For `O=C(Nc1ccc2c(c1)CCC2)C1CCN(c2c3c(nc4ncnn24)CCC3)CC1`, the Potency entry was “inactive”.

`COc1cccc(/C=N/NC(=O)c2ccc(-c3ccccc3)cc2)c1O`: the Potency result was “inactive”.

On to `COc1ccc(C(=O)Nn2c(SCC(=O)c3ccccc3)nc3ccccc3c2=O)cc1`, for which the Potency entry is “inactive”.

As to `CC(C)(C)c1ccc(Oc2ccc(N)cc2)cc1`, the Potency entry is “inactive”.

For `COc1ccc(CC(N)c2csc(NC(=O)c3ccccc3OC)n2)cc1` (configuration not stated), the Potency result is “inactive”.

Consider `Cn1c(CCc2nc3ccccc3[nH]2)nnc1SCC#N`, for which the Potency entry was “inactive”.

`COc1cccc(S(=O)(=O)NCc2ccc(C(=O)Nc3cccc(Cl)c3)cc2)c1`: the Potency was 15.8 µM (active).

For the compound `O=C(C(Br)=Cc1ccccc1)c1ccccc1`, the Potency is 7.94 µM (active).

On to `CC(=O)NC(c1ccco1)c1cc(Cl)c2cccnc2c1O` (configuration not stated), for which the Potency entry was “inactive”.

Consider `COc1ccc(Cc2nnc(N/N=C/c3ccccc3O)[nH]c2=O)cc1OC`, for which the Potency was 5.62 µM (active).

With `Cc1cc(C)n(CCC(=O)N/N=C/c2ccc(O)cc2O)n1`, the Potency result is “inactive”.

`C/C(=N\NC(=O)C12CCC(C)(C(=O)O1)C2(C)C)c1ccccc1O` (configuration not stated): the Potency entry was “inactive”.
